Test results taken from PubChem BioAssay (NCATS).
Inconclusive results are not listed. A number with no mark means an inactive call. Activity calls are given as the source filed them. Calls follow the shape of the dose curve; as a rule, active = well fitted inhibition curve with a large enough effect; inconclusive = small, poorly fitted or top-dose-only effect; inactive = flat fitted curve, though single readings scatter.

Molecular target: Dual specificity protein kinase CLK4 (Homo sapiens) (UniProt Q9HAZ1)
Sequence (Q9HAZ1 whole entry, looked up): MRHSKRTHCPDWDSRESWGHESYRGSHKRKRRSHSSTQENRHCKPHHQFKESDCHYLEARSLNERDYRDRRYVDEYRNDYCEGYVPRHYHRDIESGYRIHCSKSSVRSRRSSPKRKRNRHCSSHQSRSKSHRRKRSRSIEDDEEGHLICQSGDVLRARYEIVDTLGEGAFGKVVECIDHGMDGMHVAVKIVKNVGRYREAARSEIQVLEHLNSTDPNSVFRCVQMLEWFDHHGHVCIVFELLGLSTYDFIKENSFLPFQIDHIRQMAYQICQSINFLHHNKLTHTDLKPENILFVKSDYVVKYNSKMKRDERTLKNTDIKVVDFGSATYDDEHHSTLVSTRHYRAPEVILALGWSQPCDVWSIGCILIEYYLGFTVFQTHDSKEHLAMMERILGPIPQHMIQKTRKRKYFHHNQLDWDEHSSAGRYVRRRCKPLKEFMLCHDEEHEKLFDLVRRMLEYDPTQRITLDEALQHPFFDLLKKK
Assay: qHTS Assay for Inhibitors of CDC-like Kinase 4 (ADP-FP Assay) (AID 1795); also: nearly all actives have a fitted effect of over 60% in size;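 as to activity change, negative = inhibition: recombinant human CLK4 phosphorylating RS repeat peptide at 1 µM ATP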
Conditions: Transcreener ADP fluorescence polarization; series mostly up to 50 µM; activity change, negative = inhibition: at the top concentration
Procedure: NIH Molecular Libraries Probe Production Centers Network [MLPCN] NIH Chemical Genomics Center [NCGC] MLPCN Grant: 1R03MH084827-01 Assay Submitter (PI): Tom Misteli NCGC Assay Overview: Clk4 (Invitrogen cat # PV3839) was assayed using ATP and the RS repeat peptide (AnaSpec cat # 61722) as substrates using Transcreener (trade mark), a competitive fluorescence polarization (FP) assay. For the present assay, we used the Orange TranscreenerTM ADP2 (BellBrooks Labs, Madison, Wis) detection system to monitor ADP production in the kinase reaction. […] This allows the ADP tracer to freely rotate leading to a decrease in the observed FP value. The amount of ADP produced can then be calculated using a calibration curve. The positive control for the assay was TG003 (Sigma-Aldrich, cat # 300801-52-9) which is a Clk4 inhibitor [2].
NCGC Assay Protocol Summary: Two uL/well of substrate-buffer solution (100 uM RS peptide, 1 uM ATP, 25 mM Tris pH7.5, 10 mM MgCl2, 0.5 mM EGTA, 2.5 mM DTT, 0.01% Triton X-100 final concentration) was dispensed into 1,536-well assay plates (Greiner, solid black medium-binding plates) with Aurora Discovery BioRAPTR Flying Reagent Dispenser (FRD; Beckton-Dickenson). Using a Kalypsys pin tool equipped with a 1,536-pin tool, 23 nL of compound solution was transferred to the assay plate. Two uL/well Clk4-buffer solution (6.25 nM Clk4, 25 mM Tris pH 7.5, 10 mM MgCl2, 0.5 mM EGTA, 2.5 mM DTT, 0.01% Triton X-100, final concentration) was then added using the FRD yielding a total kinase reaction volume of 4 uL/ well. Then 4 uL/well of detection mixture (4 nM orange fluorescent tracer, 1 ug/mL ADP antibody, final concentration) was then added after an hour and the polarization signal was measured using the EnVision plate reader (PerkinElmer, Waltham, MA) after 30 min of room temperature incubation using the following filters and program settings: BODIPY TMR FP dual Enh mirror (barcode 682); BODIPY-TMR 531 (barcode 105) excitation; BODIPY-TMR FP P/S polarized 595 nm filters (barcodes 210 and 211, respectively); 100% light; 150 flashes; 1.35 G-factor; Detector gains were 685 for the 1st detector; 630 for the 2nd detector.
% is scaled to controls: 0 for no effect and ±100 for the full control effect; potency is read from the fitted curve at half-maximal effect.

Structure (SMILES) | activity change, negative = inhibition [%] | Potency
N#CCCn1c(=O)cnc2cnc(Oc3cccc(Cl)c3)nc21 | 1.91 | –
COc1ccccc1CNc1ccnc(-c2ccccc2CN(C)C)n1 | 8.29 | –
COc1cccc(-c2cncnc2Nc2ccccc2)c1 | -9.81 | –
COc1cccc(Cn2c(=O)c(-c3cc(F)cc(F)c3)nc3cnc(N4CCOCC4)nc32)c1 | 8.65 | –
COc1ccc(CNc2nc(-c3cccc(NS(C)(=O)=O)c3)nc3ccccc23)c(OC)c1 | 12.4 | –
COCCn1c(=O)c(-c2ccc(Cl)cc2)nc2cnc(N(C)C)nc21 | 8.45 | –
COc1ccc(-c2nc3cnc(N4CCN(C)CC4)nc3n(C)c2=O)cc1 | 11.6 | –
CCNc1ncc2nc(-c3cc(F)cc(F)c3)c(=O)n(CCC#N)c2n1 | 4.86 | –
CS(=O)(=O)Nc1cccc(-c2ccc3ncnc(NCc4cccs4)c3c2)c1 | – | 5.01 µM (active)
COCCn1c(=O)c(-c2cccc(C#N)c2)nc2cnc(Nc3ccccc3)nc21 | -6.14 | –
COc1ncc2nc(-c3cn(C)c4ccccc34)c(=O)n(-c3ccccc3)c2n1 | 13.1 | –
CN(Cc1ccco1)c1ccnc(-c2cccnc2)n1 | -10.1 | –
CCNc1ncc2nc(-c3cccc(C#N)c3)c(=O)n(Cc3cccc(OC)c3)c2n1 | 7.1 | –
COc1ccccc1-c1nc(N(C)Cc2ccco2)c2ccccc2n1 | 4.75 | –
CS(=O)(=O)Nc1cccc(-c2nccc(NCc3cccs3)n2)c1 | -21.4 | –
COc1ccc(-c2nc3cnc(N(C)C)nc3n(Cc3ccc(F)cc3)c2=O)cc1 | 7.5 | –
COCCn1c(=O)cnc2cnc(Oc3cccc(Cl)c3)nc21 | -9.09 | –
COc1ccc(Oc2ncc3nc(-c4ccc(F)cc4)c(=O)n(Cc4cccs4)c3n2)cc1 | 9.65 | –
O=c1c(-c2cc(F)cc(F)c2)nc2cncnc2n1Cc1ccccc1Cl | 10 | –
CN1CCN(c2ncnc3ccc(-c4cccc(NS(C)(=O)=O)c4)cc23)CC1 | – | 10 µM (active)

Structure (SMILES) | activity change, negative = inhibition [%] | Potency
COc1ccc(-c2nc3cncnc3n(-c3ccccc3)c2=O)cc1 | 8.04 | –
N#CCCn1c(=O)c(-c2ccccc2)nc2cnc(N3CCOCC3)nc21 | 3.98 | –
CN1CCN(c2ncc3ncc(=O)n(CCc4ccccc4)c3n2)CC1 | -22.4 | –
CCNc1ncc2nc(-c3ccc(Cl)cc3)c(=O)n(-c3ccc(OC)cc3)c2n1 | 4.82 | –
COc1ccccc1-c1cc(N(C)Cc2ccco2)ncn1 | -6.89 | –
CN1CCN(c2ncc3nc(-c4ccc(Cl)cc4)c(=O)n(C)c3n2)CC1 | 10.4 | –
Cc1cnc(CNc2ncncc2-c2ccc(N(C)C)cc2)cn1 | 5.26 | –
O=c1c(-c2cc(F)cc(F)c2)nc2cnc(N3CCNCC3)nc2n1Cc1ccc(F)cc1 | 1.75 | –
COCCn1c(=O)c(-c2ccc(OC)cc2)nc2cnc(N3CCN(C)CC3)nc21 | 11.8 | –
CC(=O)NCCNc1nc(-c2c(C)noc2C)nc2ccccc12 | -9.49 | –
Cc1cnc(CNc2ncncc2-c2ccccc2Cl)cn1 | 6.13 | –
CN1CCN(c2ncc3nc(-c4cccc(C#N)c4)c(=O)n(CCC#N)c3n2)CC1 | 2.22 | –
O=c1c(-c2cc(F)cc(F)c2)nc2cnc(N3CCOCC3)nc2n1CCc1ccccc1 | 9.42 | –
COc1ccc(-c2nc3cnc(N(C)C)nc3n(-c3ccccc3)c2=O)cc1 | 6.54 | –
COc1cccc(Cn2c(=O)c(CCc3ccccc3)nc3cncnc32)c1 | 9.33 | –
COCCn1c(=O)c(CCc2ccccc2)nc2cnc(Oc3ccc(OC)cc3)nc21 | 9.26 | –
CN(C)c1ncc2nc(-c3ccc(Cl)cc3)c(=O)n(-c3ccccc3)c2n1 | 8.29 | –
COc1ncc2ncc(=O)n(C3CC3)c2n1 | 0.797 | –
CN(C)C(=O)c1ccc(-c2cc(N(C)Cc3ccco3)ncn2)cc1 | -3.14 | –
CN(C)C(=O)c1ccc(-c2ccc3ncnc(Nc4ccccc4)c3c2)cc1 | -16.3 | –
